An excerpt weighted towards active compounds, which were near 13% of everything screened.
HCV inh: qHTS Assay for Inhibitors of Hepatitis C Virus (HCV) | Huh7.5.1 HCVcc-Cre infection, luciferase reporter, 44 h | Potency, µM (series often up to 41.8 µM), hits mostly inhibitors | hit rate 3.4% among 340,000; active = well fitted inhibition curve with a large enough effect; inconclusive = small, poorly fitted or top-dose-only effect, or another doubt; inactive = no such curve, though single readings can be large or run the other way
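1,000 cells/well; 4 h culture; + compound; + HCVcc-Cre (~0.5 moi); 44 h; luciferase substrate, RT 15 min; read 15 sec.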
LASV entry inh: qHTS for Inhibitors of binding or entry into cells for Lassa Virus. Potency, µM (highest dose often 37.9 µM), hits mostly inhibitors. AID 540256, 2011. Lassa virus pseudotype entry inhibition, cell reporter. hit rate 1.2% among 300,000; calls by dose curve; tested in HEK293 cells; note: nearly all actives have a fitted effect of over 50% in size
CHX counter: Cycloheximide Counterscreen for Small Molecule Inhibitors of Shiga Toxin | cell reporter, cycloheximide protein synthesis inhibition counterscreen | max response, % | hit rate 12% among 300,000 | AID 2314, 2010; in the data active = max response mostly above about 13%, no sharp cut-off; inactive = mostly below about 14%; note: read at 38.3 µM for the half of the compounds with a filed dose
FMDV inh: High Throughput Screening for Foot and Mouth Disease Virus Antivirals | FMDV antiviral cell-based qHTS | Potency, µM (highest dose often 57.9 µM), hits mostly inhibitors | hit rate 1.2% among 410,000; calls by dose curve; tested in HEK293T cells; note: read-out not given here; nearly all actives have a fitted effect of over 45% in size
Shiga inhibitor: A qHTS for Small Molecule Inhibitors of Shiga Toxin; Vero cells, Shiga toxin protein synthesis inhibition reporter; inhibition, % at 38.7 µM; hit rate 9.2% among 290,000; AID 2315, 2010; in the data active = inhibition mostly above about 28%, no sharp cut-off; inactive = mostly below about 43%
MARV entry inh: qHTS for inhibitors of binding or entry into cells for Marburg Virus; Marburg virus pseudotyped entry inhibition, cell reporter; Potency, µM (highest dose often 37.8 µM), actives largely listed as inhibitors; hit rate 1.8% among 300,000; AID 540276, 2011; calls by dose curve; tested in HEK293 cells
Each line names hits and unclear results; the compound was inactive in the other large screens.

O=P(c1ccccc1)(c1ccccc1)c1cc(Br)cc(Br)c1OCCO	MARV entry inh 13µM
O=C(Nc1cccc(-c2csc(Nc3ccccc3)n2)c1)c1cc([N+](=O)[O-])cc(C(F)(F)F)c1	HCV inh inconclusive, CHX counter 17.7, Shiga inhibitor 27.1 (no result: LASV entry inh, MARV entry inh)
O=C(COC(=O)c1ccccc1C(=O)c1ccc(Cl)c([N+](=O)[O-])c1)NC1CC1	HCV inh 11µM, LASV entry inh inconclusive, FMDV inh 20µM, MARV entry inh inconclusive
c1ccc(CCNc2ncnc3scc(C4COc5ccccc5O4)c23)cc1 (stereo not drawn)	HCV inh 13µM, FMDV inh 28µM
COc1ccc(N(C)S(=O)(=O)c2cccc(C(=O)OCC(=O)N3CC(C)CC(C)C3)c2)cc1 (stereo not drawn)	HCV inh inconclusive, LASV entry inh inconclusive, FMDV inh 32µM, MARV entry inh inconclusive (no result: CHX counter, Shiga inhibitor)
COC1=C(Nc2ccc(OC)cc2)C(=O)C(OC)=C(Nc2ccc(OC)cc2)C1=O	none (no result: CHX counter, Shiga inhibitor)
C=C1C(=O)OC2C1CCC(C)=C1C(=O)C3OC3(C)C12 (stereo not drawn)	HCV inh 10µM, FMDV inh 28µM (no result: LASV entry inh, CHX counter, Shiga inhibitor, MARV entry inh)
CN1CCN(NC(=O)CC(C)(C)C)CC1	none
Cc1c(C(=O)OC(C)C)sc(N)c1C(=O)OC(C)C	HCV inh inconclusive, LASV entry inh inconclusive, CHX counter 32, Shiga inhibitor 107
O=C(COC(=O)/C=C/c1ccc(Br)o1)NC1CCCCC1	none (no result: LASV entry inh, CHX counter, Shiga inhibitor, MARV entry inh)
COc1ccccc1C(=O)Nc1ccc(OCc2cc(=O)n3cc(C)sc3n2)cc1	none (no result: HCV inh, CHX counter, Shiga inhibitor)
S=C(Nc1ccc2nsnc2c1)N1CCCCCC1	none
COc1ccc(C/C(C)=N/NC(=O)c2cccnc2)cc1	CHX counter 26.6
O=C(CN1CCC(NC(=O)c2ccccc2Cl)CC1)NCc1ccccc1	none
COc1cccc(CNC(=O)Cn2cc3c(n2)-c2c(oc(C(=O)N4CCCC4)c2C)CC3)c1OC	FMDV inh inconclusive (no result: HCV inh, CHX counter, Shiga inhibitor, MARV entry inh)
CC(C)(C)OC(=O)N/N=C\c1ccc(OC(=O)c2ccco2)cc1	LASV entry inh inconclusive, CHX counter 38, Shiga inhibitor 79, MARV entry inh inconclusive
CN(c1ccccc1)S(=O)(=O)c1cccc(NC(=O)CSc2nncs2)c1	HCV inh inconclusive, LASV entry inh 10µM, FMDV inh 10µM, MARV entry inh inconclusive
CN1CCN(C2=Cc3ccccc3Sc3cc(F)c(Cl)cc32)CC1	HCV inh 13µM, FMDV inh inconclusive, MARV entry inh inconclusive
CCOC(=O)c1csc(NC(=O)c2cccs2)n1	CHX counter 33.0, Shiga inhibitor 102.8 (no result: LASV entry inh, MARV entry inh)
C/C(=N\Nc1nc(C)cc(-c2ccccc2)n1)c1ccc(F)cc1	HCV inh inconclusive (no result: LASV entry inh, MARV entry inh)
Cc1cc(Cl)c(S(=O)(=O)N/N=C/c2ccc3c(c2)OCO3)c(Cl)c1	CHX counter 41, Shiga inhibitor 54
COC(=O)C(Sc1nc(C)cc(C)c1C#N)c1ccccc1 (stereo not drawn)	none (no result: FMDV inh)
Cc1cc(C)c2c(c1)C(=O)/C(=C/c1ccc(C(=O)O)cc1)CC2	none
O=C(c1ccncc1)N1CCC2(CC1)CN(c1ccccn1)C2	none (no result: HCV inh, LASV entry inh, CHX counter, Shiga inhibitor, MARV entry inh)
OCCNc1nc(Nc2ccccc2)nc2ccccc12	HCV inh inconclusive, MARV entry inh inconclusive
COc1ccc(-c2nnn(CC(=O)OC3CCCCC3)n2)cc1OC	none
O=C1NC(=S)N(C(=O)c2ccc(F)cc2)/C1=C/c1ccccc1	LASV entry inh inconclusive, CHX counter 14, MARV entry inh inconclusive
COc1ccc(-c2ncncc2-c2ccc(OC)c(OC)c2)c(O)c1	HCV inh inconclusive, LASV entry inh inconclusive, MARV entry inh inconclusive
CC(C)CCNC(=O)c1c(CSc2ccccc2)noc1C(=O)NCc1ccccc1	none (no result: LASV entry inh, MARV entry inh)
COC(=O)N/N=C\c1ccc(OC(=O)c2ccco2)cc1	none
CC1=C(C)CC(C(=O)NCc2ccc3c(c2)OCO3)C(C(=O)O)C1 (stereo not drawn)	none
COC(=O)c1ccc(CSc2nnc(N)s2)cc1	CHX counter 21, MARV entry inh inconclusive
CC1CCCC(NC(=O)COC(=O)c2c[nH]c(=O)[nH]c2=O)C1C (stereo not drawn)	none
O=C1C[C@@H]2C(=O)N(c3ccccc3)C(=O)[C@@H]2[C@@H]2CN(S(=O)(=O)c3ccccc3)[C@@H](c3ccccc3)[C@H]12	none (no result: HCV inh, LASV entry inh, CHX counter, Shiga inhibitor, MARV entry inh)
COc1cccc(C2=CC(c3cccc(OC)c3OC(F)F)n3nnnc3N2)c1 (stereo not drawn)	HCV inh inconclusive, CHX counter 17
Cc1cccc(Cc2nnc(CCC(=O)N(CC3CC3)CC3CCCO3)o2)c1 (stereo not drawn)	CHX counter 47.4, Shiga inhibitor 57.9, MARV entry inh inconclusive
Nc1nonc1-n1nnc(C(=O)N/N=C/c2ccc(OCc3ccccc3)cc2)c1CN1CCCCC1	HCV inh inconclusive (no result: LASV entry inh, MARV entry inh)
CCN(CC)c1ccc(NC(=O)c2ccccc2F)cc1	HCV inh inconclusive, LASV entry inh inconclusive, CHX counter 38, Shiga inhibitor 71, MARV entry inh inconclusive
Cc1cccc(NC(=O)c2cccc(NC(=O)Cc3cccs3)c2)c1	HCV inh inconclusive, LASV entry inh inconclusive, CHX counter 27.1, Shiga inhibitor 92.0, MARV entry inh inconclusive
Cc1cc(C)n2nc(SCc3c(F)cccc3Cl)nc2n1	none (no result: LASV entry inh, MARV entry inh)
O=C1C(=O)N(CCCN2CCOCC2)C(c2cccs2)/C1=C(/O)c1ccc2c(c1)OCO2 (stereo not drawn)	CHX counter 28.7 (no result: LASV entry inh, FMDV inh, MARV entry inh)
CC[C@H](C)[C@H](NC(=O)[C@H](C)NC(=O)CNC(=O)[C@H](CCCCN)NC(=O)[C@H](CC(N)=O)NC(=O)[C@H](CO)NC(=O)CN)C(=O)N[C@H](C(=O)NCC(=O)N[C@@H](CC(C)C)C(=O)N[C@@H](CCSC)C(=O)O)[C@@H](C)CC	none (no result: HCV inh, LASV entry inh, FMDV inh, MARV entry inh)
CCC(C)NC(=O)c1ccc(CN2CCc3ccccc3C2)cc1 (stereo not drawn)	none (no result: LASV entry inh, MARV entry inh)
Cc1ccc(CNC(=O)CCCc2c[nH]c3ccccc23)cc1	none
Cc1ccccc1N(C(=O)CCC(=O)Nc1ccccn1)C(C(=O)NC(C)C)c1ccc(O)cc1 (stereo not drawn)	MARV entry inh 7.1µM
Cc1ccccc1C(=O)O/N=C(\N)c1ccccc1	HCV inh inconclusive, LASV entry inh inconclusive, CHX counter 21, FMDV inh 11µM, MARV entry inh inconclusive
Cc1ccc(C(C(=O)NCc2ccccc2)N(Cc2cccs2)C(=O)c2ccc3c(c2)OCCO3)cc1 (stereo not drawn)	HCV inh inconclusive, LASV entry inh 6.5µM, MARV entry inh 6.5µM
COc1ccc2c(c1)C(c1ccccc1)NC(=O)C2 (stereo not drawn)	none (no result: LASV entry inh, CHX counter, Shiga inhibitor, MARV entry inh)
CCOC(=O)c1ccc(NC(=O)c2ccc3c(c2)OCO3)cc1	HCV inh inconclusive, LASV entry inh inconclusive, CHX counter 19, MARV entry inh inconclusive
CCOC(=O)Cn1cnc2onc(-c3ccc(F)cc3)c2c1=O	none (no result: HCV inh, CHX counter, Shiga inhibitor)
CC(NC(=O)c1cccc(Cn2cc([N+](=O)[O-])cn2)c1)c1ccc(C(C)(C)C)cc1 (stereo not drawn)	HCV inh inconclusive, MARV entry inh inconclusive
O=C(Nc1ccc(-c2csc(Nc3ccc(Cl)cc3)n2)cc1)c1cc([N+](=O)[O-])cc(C(F)(F)F)c1	HCV inh inconclusive (no result: LASV entry inh, MARV entry inh)
CSc1ccc(NC(=O)NCCCN2CCC(Cc3ccccc3)CC2)cc1	HCV inh 10µM (no result: LASV entry inh)
Cc1nnsc1-c1c(C(=O)N2CCOCC2)c(C)nn1-c1ccc(Cl)cc1	none
